PubChem BioAssay (NCI)
Compounds without any hit were thinned out: in the full panel of roughly 79,000, 15% have a hit. Cut-off read from the data, not from the text of the source: active = growth inhibition above about 70%; inactive = the rest.

What was measured:
[1] = NCI Yeast Anticancer Drug Screen. Data for the rad50 strain (AID 155);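 note: 0% = growth of vehicle-only cultures of the same strain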; conditions: S. cerevisiae rad50 strain growth inhibition; at 50.0 µM; hits give high values
In short: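 Genetically altered yeast (DNA repair pathway); compound treatment; growth inhibition vs vehicle ctrl.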

[2] = NCI Yeast Anticancer Drug Screen. Data for the mec2-1 strain (AID 157); conditions: S. cerevisiae mec2-1 strain, at 50.0 µM, hits give high values
In short: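 Using mec2-1 yeast: add compound, measure growth, express inhibition versus vehicle-treated cultures.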

[3] = NCI Yeast Anticancer Drug Screen. Data for the sgs1 mgt1 strain (AID 161);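 note: 0% = growth of cultures given vehicle only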; conditions: S. cerevisiae sgs1 mgt1 strain, at 50.0 µM, hits give high values
In short: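 Percent growth inhibition was derived by comparing compound-exposed mutant yeast with vehicle-exposed cultures. The strain carries alterations in DNA damage repair.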

[4] = NCI Yeast Anticancer Drug Screen. Data for the cln2 rad14 strain (AID 165);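 note: 0% = growth equal to vehicle treated cultures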; conditions: S. cerevisiae cln2 rad14 strain, at 50.0 µM, hits give high values
In short: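 Yeast strain cln2 rad14, bearing defects in cell cycle control and DNA repair, serves as the test system; values reflect growth inhibition compared with vehicle.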

[5] = NCI Yeast Anticancer Drug Screen. Data for the bub3 strain (AID 167); conditions: S. cerevisiae bub3 mutant strain, at 50.0 µM, hits give high values
In short: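 Yeast carrying a defined mutation is treated with each compound, and growth is compared with that of vehicle-exposed cells to give inhibition.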

[6] = NCI Yeast Anticancer Drug Screen. Data for the mlh1 rad18 strain (AID 175); conditions: S. cerevisiae mlh1 rad18 strain growth inhibition; at 50.0 µM; hits give high values
In short: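 Steps: expose repair-defective yeast to compound; measure growth; express inhibition against vehicle-treated controls.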

Measured: growth inhibition

Clc1ccc(CSc2cnnc(SCc3ccc(Cl)c(Cl)c3)c2SCc2ccc(Cl)c(Cl)c2)cc1Cl
inactive: [1] 1.2% | [2] 5.15% | [3] 3.9% | [4] -5.9% | [5] -0.8% | [6] 17.1%

CC(NC(=O)c1ccccc1)C(=O)O (configuration not stated)
inactive: [1] 25.4% | [2] -6.4% | [3] -26.6% | [4] -24.2% | [5] 0.6% | [6] 27.7%

Cc1ccc(SCC(CF)OC(C)n2cnc3c(=O)[nH]c(N)nc32)cc1 (configuration not stated)
inactive: [1] 9.8% | [2] 6.1% | [3] -27.4% | [4] 23.4% | [5] 7.55% | [6] -46.5%

S=C1SC(=Nc2ccccc2)C(=Nc2ccccc2)N1c1ccc2ccccc2c1
inactive: [1] 8.2% | [2] 8.75% | [3] 28.5% | [4] 12.8% | [5] 27.9% | [6] 24.1%

NC1=NNC(=O)/C1=C/c1ccccc1
inactive: [1] 16.6% | [2] 5.85% | [3] 0.55% | [4] -17.1% | [5] -10.2% | [6] 22.2%

CC1(c2ccc(Cl)s2)NC(=O)NC1=O (configuration not stated)
inactive: [1] -1% | [2] -4.65% | [3] -6.45% | [4] -45.8% | [5] 1.9% | [6] -13.5%

CCOC(OCC)C(C)(C)OC=O
inactive: [1] -9.2% | [2] -20.8% | [3] -7.7% | [4] 24.2% | [5] 10.6% | [6] 6.6%

CC(=O)C(CCN(C)C)(c1ccccc1)C1CCCCC1 (configuration not stated)
inactive: [1] -12.2% | [2] -15.2% | [3] -2.85% | [4] -6.65% | [5] -10.5% | [6] -3.6%

CC(=O)Nc1ccc(S(=O)(=O)N=S(C)C)cc1
inactive: [1] -10.8% | [2] -9.05% | [3] -24.9% | [4] -21.6% | [5] -40% | [6] 13.8%

CC(=O)NC1CON(C(C)=O)C1=O (configuration not stated)
inactive: [1] 2.75% | [2] 0.65% | [3] -9.85% | [4] -54.4% | [5] 2.7% | [6] -6.75%

Nc1ccc(C(=O)CC(N)C(=O)O)cc1O (configuration not stated)
inactive: [1] -9.7% | [2] 21.4% | [3] -6.9% | [4] -17.9% | [5] 6.95% | [6] 11.3%

CCOC(=O)c1nc2c(n(O)c1=N)CCC/C2=N\O
inactive: [1] 4.1% | [2] -1.6% | [3] -8.8% | [4] 14.2% | [5] 3.8% | [6] 5.45%

COc1ccc(N=C2[Se]C(=NC(=O)c3ccccc3)N(c3ccc(OC)cc3)C2=Nc2ccc(OC)cc2)cc1
inactive: [1] 13.1% | [2] -25.5% | [3] -22.2% | [4] -36% | [5] 1.3% | [6] -7.95%

O=C(O)c1cc2cc(S(=O)(=O)O)ccc2cc1O
inactive: [1] 4% | [2] -0.95% | [3] -6.9% | [4] -25.2% | [5] -11.8% | [6] 30.4%

Cc1cc(=O)oc2c(CNC(Cc3ccccc3)C(=O)O)c(O)ccc12 (configuration not stated)
inactive: [1] -39.4% | [2] -40.6% | [3] -24.3% | [4] -21.1% | [5] -22.1% | [6] -69%

CCOC(=O)C1C=C1C(C)(C)O (configuration not stated)
inactive: [1] -15.4% | [2] 9.3% | [3] -13.1% | [4] 1% | [5] 3.9% | [6] -32.9%

CCCCCCCCC(Br)C(Br)CCCCCCCC(=O)N(CCCC)CCCC (configuration not stated)
inactive: [1] 36.9% | [2] 10.6% | [3] 2.05% | [4] -5.45% | [5] 13.8% | [6] 8.3%

CC1(O)CC2(O)C=CC3=C(C(=O)c4cccc(O)c4C3=O)C2(O)C(=O)C1O (configuration not stated)
inactive: [1] 14.2% | [2] 4.1% | [3] 30.4% | [4] 15.8% | [5] 22.9% | [6] 16.6%

CN(C)c1ncnc2c1cnn2-c1ccc(Cl)cc1
inactive: [1] -6.15% | [2] -6.2% | [3] -9.3% | [4] -36.6% | [5] -0.95% | [6] -8.45%

C=C1SC(=Nc2c(C)cccc2Cl)N(C(=O)c2sc3ccccc3c2Cl)C12CCCCC2
inactive: [1] 8.05% | [2] -16% | [3] 2.3% | [4] 5.6% | [5] 8.85% | [6] 8.75%

C/C(=N/NC(=S)N1CCCCCC1)c1ccccc1O
inactive: [1] -63.5% | [2] -40.4% | [3] 5.6% | [4] 45.4% | [5] -12.8% | [6] 34.8%

Cc1cn(C2OC(CO[Si](C)(C)C(C)(C)C)C(N(C)O[Si](C)(C)C(C)(C)C)C2[Se]c2ccccc2)c(=O)[nH]c1=O (configuration not stated)
inactive: [1] -15.5% | [2] -3.1% | [3] 0.5% | [4] -8.65% | [5] -9.85% | [6] -15.2%

NC(N)=NC1CCc2ccccc2C1 (configuration not stated)
inactive: [1] 4.4% | [2] -2.85% | [3] -4% | [4] -5.1% | [5] -0.6% | [6] -5.1%

CC1(C)CNC[C@](C)(OCc2ccccc2)N1
inactive: [1] -24.4% | [2] -29.1% | [3] -11.3% | [4] 11.2% | [5] 10.9% | [6] -4.7%

O=C(O)C(Cc1ccccc1)c1ccccc1 (configuration not stated)
inactive: [1] -39.4% | [2] -12.4% | [3] -11.8% | [4] -21.4% | [5] 9.4% | [6] 2.85%

O=C(O)CCSCCCCCCCCCCCCSCCC(=O)O
inactive: [1] 16.5% | [2] 18.9% | [3] 18.4% | [4] 18.8% | [5] -3.65% | [6] 25.8%

CCOC(=O)Nc1nc2ccn(C)c2s1
inactive: [1] 6.3% | [2] -6.9% | [3] 2.15% | [4] -6.4% | [5] 4.6% | [6] -8%

CN(c1ccccc1Cl)S(=O)(=O)c1ccc([N+](=O)[O-])cc1
inactive: [1] -14.2% | [2] -45.9% | [3] 12.2% | [4] 3.9% | [5] 26.4% | [6] -2.25%

COC(=O)CC1(C(=O)OC)Oc2ccc(Br)cc2C(=O)N1c1cccc(Cl)c1Cl (configuration not stated)
inactive: [1] 52.4% | [2] 13.8% | [3] 46.5% | [4] 40.6% | [5] 52.9% | [6] 54.1%

Cc1cc(C)c(C(=O)/C(O)=C/c2ccccc2)c(C)c1
inactive: [1] -13.7% | [2] -7.7% | [3] 1.2% | [4] 9.95% | [5] -45.5% | [6] -14.2%

Cc1cnc2[nH]c(-c3cccc4ccccc34)cc(=O)c2c1
inactive: [1] 13.2% | [2] 7% | [3] 16.1% | [4] -6.6% | [5] 14.9% | [6] -21.6%

CC1=CC(C(O)C(C)C)C(C)(Cc2ccc(C)cn2)NC1c1ccccc1 (configuration not stated)
inactive: [1] 50.6% | [2] -6.3% | [3] 5.45% | [4] 15.2% | [5] -2.05% | [6] 0.5%

O=C(Nc1cc(Cl)ccc1Cl)c1ccccc1Cl
inactive: [1] 2.9% | [2] -6.7% | [3] 14.8% | [4] 8.85% | [5] 19.9% | [6] 20.5%

CC(C)N(C(=O)C12C3C4C5C3C1(C(=O)N(C(C)C)C(C)C)C5C42)C(C)C (configuration not stated)
inactive: [1] 16.5% | [2] 17.4% | [3] 12.2% | [4] 1% | [5] 19.9% | [6] 14.4%

O=C1C2C=CC(n3[nH]c(=O)n(Cc4ccccc4)c3=O)CC2C(=O)N1c1ccc(Br)cc1 (configuration not stated)
inactive: [1] -3.8% | [2] 3.8% | [3] 3.1% | [4] -30.4% | [5] 4.15% | [6] 2%

C/C=C(\C)C(=O)OC1C2C(C)C(=O)OC2C(O)C(C)C2C=CC(=O)C21C (configuration not stated)
inactive: [1] -21.1% | [2] -23.5% | [3] -7.9% | [4] 9.4% | [5] -21.4% | [6] 6.5%

c1ccc(C2OCCO2)cc1
inactive: [1] 4.05% | [2] -15.2% | [3] -6.7% | [4] 6.6% | [5] -0.2% | [6] 10.4%

O=C(O)C(Cl)C(Cl)c1ccc(Cl)cc1 (configuration not stated)
inactive: [1] -2.6% | [2] 7.15% | [3] 6.15% | [4] -57.3% | [5] 11.9% | [6] 6.6%

O=C1NC(=O)C(=CN2C(=O)/C(=C/c3ccc(O)cc3)SC2=S)C(=O)N1
inactive: [1] -6.6% | [2] -5.7% | [3] 23.1% | [4] 9.15% | [5] 1.8% | [6] 14.7%

CC1=C(O)C(=O)C2C(=O)C1C(C)C2c1ccccc1 (configuration not stated)
inactive: [1] -5.45% | [2] 3.05% | [3] -32.2% | [4] -7.6% | [5] -11.6% | [6] -13.9%

CC(=O)Nc1ccc(S(=O)(=O)[N-]C2C(=O)c3ccccc3C(=O)C2[n+]2ccccc2)cc1 (configuration not stated)
inactive: [1] 25.4% | [2] 23.1% | [3] 28% | [4] -0.35% | [5] 27.8% | [6] -1.8%

CCCCCCCCCCCCOP(=O)(O)OP(=O)(O)OCC1OC(n2cc(C)c(=O)[nH]c2=O)CC1O (configuration not stated)
inactive: [1] 35.4% | [2] 13.9% | [3] 47% | [4] 14.7% | [5] 14.4% | [6] 7.55%
